# Assays:
# Type in all cases: functional
# [1] = molecular target: Solute carrier family 2, facilitated glucose transporter member 1 (Homo sapiens) (UniProt P11166); test: ST_JUDE_LEISH: Cytotoxicity at 2uM final concentration against transgenic Leishmania Mexicana promastigotes LmGLUT1 that are glucose transport deficient and complemented with the human glucose transporter GLUT1. Activity is measured by DNA content using SYBR green in vitro
# [2] = molecular target: Hexose transporter 1 (Plasmodium falciparum) (UniProt O97467); test: ST_JUDE_LEISH: Cytotoxicity at 2uM final concentration against transgenic Leishmania Mexicana promastigotes LmPfHT that are glucose transport deficient and complemented with the Plasmodium falciparum hexose transporter. Activity is measured by DNA content using SYBR green in vitro
# [3] = molecular target: Glucose transporter (Leishmania mexicana) (UniProt O61059); test: ST_JUDE_LEISH: Cytotoxicity at 2uM final concentration against transgenic Leishmania Mexicana promastigotes LmGT2 that are glucose transport deficient and complemented with the L. Mexicana glucose transporter 2. Activity is measured by DNA content using SYBR green in vitro
# Sequence of Solute carrier family 2, facilitated glucose transporter member 1 (Homo sapiens) (P11166 whole entry): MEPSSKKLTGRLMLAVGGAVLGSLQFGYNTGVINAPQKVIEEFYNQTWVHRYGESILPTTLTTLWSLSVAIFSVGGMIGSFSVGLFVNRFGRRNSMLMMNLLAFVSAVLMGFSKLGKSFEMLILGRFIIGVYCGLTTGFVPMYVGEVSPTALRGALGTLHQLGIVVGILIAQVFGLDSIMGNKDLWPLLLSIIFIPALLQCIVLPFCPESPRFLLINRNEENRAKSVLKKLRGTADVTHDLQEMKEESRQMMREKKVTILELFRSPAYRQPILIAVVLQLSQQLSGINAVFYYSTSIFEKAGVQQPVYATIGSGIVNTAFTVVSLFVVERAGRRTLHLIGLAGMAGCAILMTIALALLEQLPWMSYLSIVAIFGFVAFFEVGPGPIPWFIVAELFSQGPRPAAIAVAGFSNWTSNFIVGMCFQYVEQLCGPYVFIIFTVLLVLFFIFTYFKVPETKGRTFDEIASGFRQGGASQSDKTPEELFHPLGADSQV
SMILES,inhibition [1] [%],inhibition [2] [%],inhibition [3] [%]
O=C(NCCCN1CCCCC1)c1cccc(Nc2nccc(Nc3ccc(Oc4ccccc4)cc3)n2)c1,-2.69,-2.52,-2.53
COc1cc2c(Nc3cccc(NC(=O)c4ccccc4)c3)ncnc2cc1OCCCN1CCOCC1,0.63,2.08,0.27
Cc1noc(-c2ccc3c(c2)CCN(CCC2CCC(NC(=O)/C=C/c4cccc(Cl)c4)CC2)CC3)n1 (stereo unspecified),1.02,0,0.68
c1ccc(CCNCc2ccc(-c3cccc(CNc4ccc5ncccc5c4)c3)cc2)cc1,14.6,11.7,11.3
COc1cc(NCC(O)CNc2cc(Cl)nc3ccccc23)nc2ccccc12 (stereo unspecified),8.65,8.28,7
O=C(NCc1ccc(Cl)c(Cl)c1)c1cc(CNC2CCNCC2)ccc1O,0.91,5.71,2.11
O=C(CC1NC(=O)c2ccccc21)Nc1ccc(-c2ccc(-c3nc4cc(C(F)(F)F)ccc4[nH]3)cc2)cc1 (stereo unspecified),4.68,3.05,5.45
Fc1ccc2c(NN=Cc3ccc(Cl)cc3)ccnc2c1,10.8,10.9,6.76
N=C(N)NC(=O)Nc1cc(Cl)c(Cl)c(Br)c1,6.7,5.82,2.08
N#Cc1ccc(N2CCN(Cc3ccc(-c4ccc(-c5nc6cc(C(F)(F)F)ccc6[nH]5)s4)cc3)CC2)nc1,2.33,1.76,0.96
CN(C)CCOc1cc(NC(=O)c2ccc(-c3ccc(Cl)cc3Cl)cc2)ccc1-c1ccccc1,0.11,0.95,-0.43
Cc1ccc2nc3ccccc3c(NCCN3CCN(C)CC3)c2c1,39.1,50.6,21.1
CN(C)S(=O)(=O)c1ccc(N2CCN(CCC3(c4cccc(F)c4)CCN(C(=O)C(C)(C)C)CC3)CC2)c2nonc12,9.09,8.17,2.89
COc1ccc(CNc2cc(C)nc3sc4c(c23)CCC2(C4)OCCO2)cc1,1.79,1.85,0.47
CN(C)CCN(C)Cc1ccc(-c2cccc(-c3nc4ccccc4[nH]3)c2)cc1,-0.63,1.04,0
CCn1c2ccccc2c2cc(Cc3cnc(N)nc3N)ccc21,9.49,8.51,3.47
COc1csc2cc(Br)ccc12,1.01,1.16,0.18
CN1CCC(Oc2ccc(CN3CC[C@H](NC(=O)c4cccc(C#N)c4)C3)c3ccccc23)C1 (stereo partly specified),-0.8,1.42,2.12
OC(c1ccccc1)C1CN(CCC2CC3CCC2C3)CCC1(O)c1ccccc1 (stereo unspecified),-0.77,-3.69,-3.24
O=c1[nH]ccc2nc(N[C@@H]3CCNC3)nc(Nc3cccc(S(=O)(=O)N4CCOCC4)c3)c12,2.94,3.93,0.85
Cc1ccc(C2CCN(CCCCNC(=O)c3ccc(NC(=O)c4ccc(Cl)cc4)cc3)CC2)c(C)c1,-0.93,-0.75,-0.85
CCCC(CNCc1cccc(OC(F)(F)F)c1)CNc1cc(=O)c2ccccc2[nH]1 (stereo unspecified),3.23,3.46,2.94
COc1ccccc1N1CCN(Cc2c(O)ccc3cc(Br)ccc23)CC1,5.54,4.31,6.16
COc1cccc(C(=O)N2CCOC(CCN3CCC(c4ccccc4)CC3)(c3ccc(Cl)c(Cl)c3)C2)c1 (stereo unspecified),0.55,-0.77,-0.26

SMILES,inhibition [1] [%],inhibition [2] [%],inhibition [3] [%]
O=C(Nc1cccc(CN2CCCN(Cc3ccc(F)cc3)CC2)c1)c1ccc(Cl)c(Cl)c1,4.82,4.15,0.56
Cc1ccc(F)c(CN2CCC(N3CC(c4ccccc4)(c4ccccc4)OC3=O)CC2)c1Cl,10.4,9.52,9.68
Cc1cnc2ccc(NS(=O)(=O)c3sc4ccc(Cl)cc4c3C)cc2c1N1CCNCC1,3.23,4.04,-0.02
COc1ccc2nc3cc(Cl)ccc3c(NCCCCN)c2c1,2.17,1.49,0.04
Cc1c(Cc2ccccc2)c(=O)oc2c(C)c3c(cc12)CN(CC(C)c1ccccc1)CO3 (stereo unspecified),4.3,4.73,5.8
Oc1ccc(Nc2ccnc3cc(Cl)ccc23)cc1,3.83,4.67,4.27
CS(=O)(=O)CCNCc1nc(-c2ccc3ncnc(Nc4ccc(OCc5ccccc5)c(Cl)c4)c3c2)cs1,4.21,3.42,2.9
O=C(NCCCCN1CCC(c2ccc(C(F)(F)F)cc2C(F)(F)F)CC1)c1ccc(NC(=O)c2ccc(Cl)cc2)cc1,0.67,3.98,-1.54
Cc1noc(C)c1-c1ccc(C(=C2CCCCCC2)c2ccc(O)cc2)cc1,3.18,3.88,4.06
Cc1cc(Nc2ccnc(-c3ccc(Cl)cc3)n2)ccn1,7.95,8.43,8.52
O=C(Nc1ccc(-c2ccccc2)cc1)Nc1ccc2c(c1)CCNCC2,-2.5,0.46,-3.69
CCCCNc1c(C(=O)OCC)c(C)nc2c1[nH]c1ccccc12,3.19,4.14,-0.65
O=C(Nc1ccc(Cn2ncc(N3CCNCC3)c(Cl)c2=O)cc1)Nc1ccc(-c2ccccc2)cc1,4.36,2.78,-0.78
CC(O)C1CCCCN1C(=O)c1cccc(-c2ccc(-c3nc4cc(C(F)(F)F)ccc4[nH]3)cc2)c1 (stereo unspecified),0.8,0.3,1
O=C(Nc1cccc(-c2ccc(-c3nc4ccccc4[nH]3)cc2)c1)c1ccncc1,8.95,4.33,2.5
Cc1cccc2nc(-c3cccc(-c4cccc(CN5CCC(CO)CC5)c4)c3)[nH]c12,9.53,8.91,8.87
N=C(N)Nc1nc(-c2ccc(NC(=O)Nc3cccc(-c4csc(NC(=N)N)n4)c3)cc2)cs1,-0.61,0,-0.17
COc1cccc(C(=O)NCc2nnc(S)n2-c2ccc(Cl)c(Cl)c2)c1,-0.13,0.68,-0.3
COc1ccc(Cc2c(Cl)nc3nc(N)nc(N)c3c2C)c(OC)c1OC,5.35,12.4,5.26
COc1cc2c(cc1OC)CN(CCCCc1ccc(NC(=O)c3cc(Cl)cc(Cl)c3)cc1)CC2,4.58,4.95,-0.56
CCCCC(CC)CN1C(=O)C(c2ccccc2)(c2ccccc2)N=C1N (stereo unspecified),-0.17,0.02,2.42
Cc1ccccc1C1CCN(C2CCC(NC(=O)/C=C/c3ccc(C(F)(F)F)cc3)CC2)CC1 (stereo unspecified),0.43,1.57,1.85
O=C(N[C@H](Cc1ccc(Cl)cc1)C(=O)N1CCN(c2ccnc3cc(Cl)ccc23)CC1)[C@H]1Cc2ccccc2CN1,0.9,-0.43,-2.58
CNC(=O)c1cc(Nc2nnc(-c3ccc(C)c(S(=O)(=O)NC4CCCCC4)c3)c3ccccc23)ccc1OC,4,3.11,4.93

SMILES,inhibition [1] [%],inhibition [2] [%],inhibition [3] [%]
COc1ccc(CNC2CCN(C)CC2)cc1-c1ccc(S(=O)(=O)NC2CCC2)cc1,2.91,2.71,2.91
CC(C)(C)c1ccc(O)c(CNC2CCCCC2)c1,4.48,3.36,3.1
CC(CN(C)C)C(=O)Nc1ccc(-c2ccc(-c3nc4cc(F)ccc4[nH]3)cc2)cc1 (stereo unspecified),5.33,1.98,2.85
CC(C)c1ccc(NC(=O)NC2CCN(CCCCCN(C)C(=O)/C=C/c3ccc(Cl)c(Cl)c3)C2)cc1 (stereo unspecified),5.33,7.26,6.41
C[C@@H](Oc1cc(-n2cnc3cc(SCCN4CCN(C)CC4)ccc32)sc1C(N)=O)c1ccccc1Cl,35.4,40.9,23.6
Cc1c(CCNC(=O)CCCN2CC(C)CC(C)C2)c2ccccc2n1C (stereo unspecified),1.14,3.38,3.01
Cc1cc(N[C@@H](Cc2ccccc2)C(=O)NCCc2ccccc2)nc(NCCc2ccccc2)n1,4.48,3.79,4.38
CC(CN(C)C)C(=O)Nc1ccc(-c2cccc(-c3nc4ccccc4[nH]3)c2)cc1 (stereo unspecified),5.14,4.81,8.05
CN1CCN(c2cc(NC(=O)c3ccc(-c4ccc(C#N)cc4)cc3)ccc2Cl)CC1,0.4,-0.14,0.17
COc1ccc(CNC2Cc3ccccc3C2)cc1-c1ccc(OC)c(S(=O)(=O)NCCN2CCCC2)c1,1.59,1.67,-1.29
CC1CN(Cc2ccc(-c3cccc(-c4nc5cc(F)ccc5[nH]4)c3)cc2)CC(C)O1 (stereo unspecified),1.55,7.65,2.46
CN1C(=C2SC(=Nc3ccc4ncccc4c3)N(Cc3ccccc3)C2=O)Sc2ccc(Cl)cc21,1.22,2.08,1.06
Cc1ccc(Nc2nc3cc(N(C)c4ccnc(Nc5cccc(CS(C)(=O)=O)c5)n4)ccc3o2)cc1,5.07,4.21,4.65
Cc1nc(C)c(-c2ccc(Oc3ccc(Cl)cc3)c(Cl)c2)c(O)c1Br,2.21,3.03,1.91
Cc1[nH]c(C)c(-c2ccc(-c3cccc(C(F)(F)F)c3)nc2)c(=O)c1Br,9.61,8.1,6.29
CC(C)c1cccc(OCC2CCN(c3ncc(C(=O)Nc4ccccc4)cc3Cl)CC2)c1,2.96,1.07,-2.66
Cc1cc(Nc2ccc(O)cc2)nc2cccc(O)c12,2.06,0.79,3.84
Cc1cc(C(=O)NCc2ccc(-c3c(C)noc3C)cc2)n(-c2ccccc2)n1,4.79,4.63,3.34
CCOC(=O)N[C@@H]1CN[C@@H](C#Cc2cc3c(Nc4ccc(OCc5cccc(F)c5)c(Cl)c4)ncnc3s2)C1,-1.82,0.54,0.09
CN1CCN(Cc2cc3cc(NC(=O)/C=C/c4cccc(Cl)c4)ccc3s2)CC1,0.65,0.04,-0.14
Cc1cc(CN2CCC(Nc3ncc(-c4ccsc4)c4nc(C(F)(F)F)ccc34)CC2)no1,5.49,6.03,5.5
CC(C)OC(=O)c1cccnc1SCC(=O)Nc1ccc(C(F)(F)F)cc1Cl,1.58,1.68,3.79
NC(=O)c1cc(-c2ccccc2)cc2c(C3CCC(NCc4ccccc4)C3)c[nH]c12 (stereo unspecified),0.91,1.64,0.8
CNc1ccc(CNCc2cccc(-c3ccc(-c4nc5cccc(C)c5[nH]4)s3)c2)cc1,8.15,5,6.79

# Source: ChEMBL document CHEMBL3433997, “St. Jude Leishmania screening dataset” (2016)
